Bioassay records: PubChem, National Center for Advancing Translational Sciences (NCATS)
Rows were chosen to be rich in hits. Some 9.3% of all compounds tested hit in one or more screens of this group.
ELG1 repair inh: qHTS screen for small molecules that inhibit ELG1-dependent DNA repair in human embryonic kidney (HEK293T) cells expressing luciferase-tagged ELG1 | HEK293T ELG1-luciferase reporter, luminescence, 16 h; DNA damage induced by 5-fluorouridine | Potency, µM (doses to about 46.1 µM), most hits filed as inhibitors | hit rate 2.3% among 330,000; further: nearly all actives have a fitted effect of over 55% in size
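Overnight (16 hr) co-exposure of 2,000 cells/well to 5-fluorouridine and compound at 37 °C preceded detection. Luciferase was quantified via ONE-Glo luminescence; loss of signal denotes inhibition.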
Rab9 prom act: qHTS Assay for Rab9 Promoter Activators; Huh7 Rab9 promoter-luciferase reporter, luminescence, 24 h; Potency, µM (top dose mostly 9.22 µM), usual class: activators; hit rate 2.8% among 320,000; further: nearly all actives have a fitted effect of over 60% in size
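Measured in stably transfected Huh7 cells bearing a Rab9 promoter–luciferase construct: 24 h compound treatment at 37 °C, followed by luminescence detection.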
FLuc counter: qHTS profiling assay for firefly luciferase inhibitor/activator using purifed enzyme and Km concentrations of substrates (counterscreen for miR-21 project); purified FLuc, Km substrates, luminescence inhibition; Potency, µM (highest dose often 57.5 µM), actives largely listed as inhibitors; hit rate 6.9% among 360,000; AID 588342, 2011; further: nearly all actives have a fitted effect of over 55% in size
Target sequence (P08659 whole entry, looked up): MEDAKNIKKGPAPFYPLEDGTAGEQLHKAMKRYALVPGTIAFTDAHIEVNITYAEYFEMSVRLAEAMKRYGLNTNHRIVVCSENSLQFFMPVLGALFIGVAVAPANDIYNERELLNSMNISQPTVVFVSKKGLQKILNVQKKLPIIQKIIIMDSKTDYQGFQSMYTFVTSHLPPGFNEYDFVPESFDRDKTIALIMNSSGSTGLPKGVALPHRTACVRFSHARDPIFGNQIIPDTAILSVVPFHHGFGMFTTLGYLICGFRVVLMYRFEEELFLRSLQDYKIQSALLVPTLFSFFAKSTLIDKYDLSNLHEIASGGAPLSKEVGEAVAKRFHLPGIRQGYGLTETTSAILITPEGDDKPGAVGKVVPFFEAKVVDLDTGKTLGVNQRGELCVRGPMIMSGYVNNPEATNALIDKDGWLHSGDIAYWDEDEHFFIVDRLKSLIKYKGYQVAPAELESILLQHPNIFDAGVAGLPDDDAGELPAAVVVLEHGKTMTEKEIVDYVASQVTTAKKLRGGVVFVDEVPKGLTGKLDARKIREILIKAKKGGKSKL
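Purified P. pyralis luciferase (10nM final) with 10uM D-luciferin and 10uM ATP (Km levels) in 50mM Tris acetate pH 7.5, 10mM Mg acetate, 0.01% Tween-20, 0.05% BSA; qHTS 6-point titration, ~60 µM downward; luminescence read.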
NPC1 prom act: qHTS Assay for NPC1 Promoter Activators. Huh7 NPC1 promoter luciferase reporter, 24 h. Potency, µM (doses to about 9.22 µM), usual class: activators. hit rate 2.4% among 320,000; further: nearly all actives have a fitted effect of over 60% in size
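Stably transfected Huh7 (NPC1 promoter→luciferase), 1500 cells/well in Opti-MEM + 10% FBS, 2 h settle, then compound 24 h at 37 °C. Luminescence after 10 min with Amplite reagent.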
SMN2 splice up: qHTS Assay for Enhancers of SMN2 Splice Variant Expression; Potency, µM (titrated, usually from 46.1 µM), usual class: activators; hit rate 2.8% among 210,000; HEK293 SMN2-luciferase splicing reporter, luminescence, 30-36 h; further: nearly all actives have a fitted effect of over 55% in size
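qHTS luciferase splicing reporter: luminescence rises when SMN2 exon 7 is included in transfected HEK293 cells. Compound exposure lasted 30-36 h at 37C, with 4.5 mM final sodium butyrate as control, followed by a ONE-Glo read.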
ELG1 genotox: qHTS screen for small molecules that induce genotoxicity in human embryonic kidney (HEK293T) cells expressing luciferase-tagged ELG1. Potency, µM (titrated, usually from 46 µM), actives largely listed as activators. HEK293T ELG1-luciferase reporter, luminescence, 16 h. hit rate 1.3% among 330,000; further: nearly all actives have a fitted effect of over 60% in size
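Genotoxic stress is detected as increased luminescence from luciferase-tagged ELG1 in HEK293T cells, measured with ONE-Glo after a 16 hr treatment at 37 °C.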
Large screens that a line does not name were inactive. The call rests on the fitted dose curve; in most records, active means well fitted curve in the direction sought with a large enough effect; inconclusive means small, poorly fitted or top-dose-only effect, or another doubt; inactive means no such curve, though single readings can be large; an effect the other way counts as inactive or inconclusive.

COc1ccc(C(=O)Nc2ccc(N3CCN(C)CC3)cc2)cc1OC	ELG1 repair inh inconclusive, Rab9 prom act inconclusive, FLuc counter 16.9µM, NPC1 prom act inconclusive, ELG1 genotox inconclusive (no result: SMN2 splice up)
C=CCNC(=O)COc1ccc(Br)cc1Cl	ELG1 repair inh inconclusive, Rab9 prom act inconclusive, FLuc counter 17µM, NPC1 prom act inconclusive, SMN2 splice up inconclusive
Cc1ccc(Cl)cc1NC(=O)c1ccccc1OCC(=O)N1CCOCC1	ELG1 repair inh inconclusive (no result: SMN2 splice up)
CCN(CC)S(=O)(=O)c1cc(C(=O)Nc2cc(C)on2)ccc1Cl	ELG1 repair inh 16µM (no result: SMN2 splice up)
Cc1cc(C)cc(-c2nnc(SCC(=O)N3CCN(C(=O)c4ccco4)CC3)o2)c1	ELG1 repair inh inconclusive
CN(CC(=O)Nc1ccc(F)cc1)C(=O)COC(=O)C1CCN(c2ccc(C(F)(F)F)cn2)CC1	none (no result: SMN2 splice up)
CC(C)c1ccc(NC(=O)c2cnc3sc(N4CCOCC4)nn3c2=O)cc1	FLuc counter 1.9µM (no result: ELG1 repair inh, Rab9 prom act, NPC1 prom act, SMN2 splice up, ELG1 genotox)
CCCN1CCN(C(=O)C2CCCN(c3ncnc4c3nc3n4CCCCC3)C2)CC1 (stereo unspecified)	none (no result: SMN2 splice up)
COc1ccc(/C=C2\SC(=S)N(CC3CCCO3)C2=O)cc1 (stereo unspecified)	ELG1 repair inh inconclusive, FLuc counter 11µM (no result: SMN2 splice up)
CCC(C)(C)c1ccc(OCCCC[n+]2cccc(C)c2)c(C(C)(C)CC)c1	ELG1 repair inh 7.3µM
N#Cc1cc2c(nc1SCc1nc3ccccc3[nH]1)CCC2	ELG1 repair inh inconclusive, Rab9 prom act 0.708µM, FLuc counter 1.35µM, NPC1 prom act 0.316µM, SMN2 splice up 8.91µM, ELG1 genotox inconclusive
CCCCn1c(O)c(/C=C/C=C/C=Nc2ccccc2)sc1=S	FLuc counter 11µM
CCC1SC(=Nc2cccc(C)c2)NC1=O (stereo unspecified)	none (no result: SMN2 splice up)
COc1ccc(C(=O)COC(=O)CN2C(=O)NC3(CC(C)CC(C)(C)C3)C2=O)c(OC)c1 (stereo unspecified)	none (no result: FLuc counter, SMN2 splice up)
CCOC(=O)CNC(=O)CSc1nc(-c2cccc(C)c2)ns1	FLuc counter 24µM
CCCn1c(O)c(C=Nc2ccccc2)sc1=S	ELG1 repair inh inconclusive, Rab9 prom act inconclusive, FLuc counter 21µM, ELG1 genotox inconclusive (no result: SMN2 splice up)
CCNC(=S)NNC(=O)c1ccc(S(=O)(=O)NCc2ccco2)cc1	none (no result: Rab9 prom act, FLuc counter, NPC1 prom act, SMN2 splice up)
Cc1ccc(OCCC(=O)OCC(=O)Nc2cc(S(=O)(=O)N(C)C)ccc2C)cc1	FLuc counter 11µM
CCCCn1c(=O)c2oc3ccccc3c2n(CC(=O)Nc2cccc(Cl)c2C)c1=O	none (no result: ELG1 repair inh, Rab9 prom act, NPC1 prom act, SMN2 splice up, ELG1 genotox)
CSc1nc(-c2ccc(Cl)cc2)nn1S(=O)(=O)c1ccccc1	ELG1 repair inh inconclusive, Rab9 prom act inconclusive, FLuc counter 13µM, NPC1 prom act inconclusive, SMN2 splice up 13µM
CC(C)(C)C(=O)/C=C/c1ccc(Oc2ccccc2)cc1	ELG1 repair inh inconclusive, Rab9 prom act 6.3µM, FLuc counter 6µM, NPC1 prom act inconclusive, ELG1 genotox inconclusive (no result: SMN2 splice up)
Cc1ccc2nc3c(c(Nc4ccc5c(c4)OCCO5)c2c1)CCC3	none
O=C(CSc1nnc2ccc(-c3ccccn3)nn12)NCC1CCCO1 (stereo unspecified)	none
CCc1cc(/C(Cc2ccc3ccccc3n2)=N\O)c(O)cc1O	ELG1 repair inh inconclusive
COC(=O)c1cc(=O)c2c(C)nc(C(Cl)(Cl)Cl)nc2[nH]1	FLuc counter inconclusive
COC(=O)c1sc(NC(=O)Cc2cccs2)nc1C	ELG1 repair inh inconclusive, FLuc counter inconclusive, SMN2 splice up inconclusive, ELG1 genotox 21µM
CCN(CC)S(=O)(=O)c1ccc2nc(NC(=O)c3cccnc3)sc2c1	FLuc counter 19µM (no result: ELG1 repair inh, Rab9 prom act, NPC1 prom act, SMN2 splice up, ELG1 genotox)
Cc1onc(-c2ccccc2Cl)c1C(=O)Nc1ccc(S(=O)(=O)N2CCCC2)cc1	SMN2 splice up inconclusive
Cc1ccc(OC(=O)c2oc3ccc(F)cc3c2C)c(C)c1	ELG1 repair inh inconclusive, FLuc counter 7.6µM
CCN(CC)S(=O)(=O)c1cc(C(=O)Nc2ccc(Cl)cn2)ccc1C	ELG1 repair inh inconclusive, Rab9 prom act 1.6µM, FLuc counter 2.4µM, NPC1 prom act 1.8µM, SMN2 splice up 1.6µM, ELG1 genotox 1.8µM
Cc1cc(C)n(C2CC(=O)N(c3ccc(C)c(Cl)c3)C2=O)n1 (stereo unspecified)	none (no result: SMN2 splice up)
O=C(CSc1nc2[nH]c(=O)cc(O)c2s1)Nc1ccc(Br)cc1	FLuc counter inconclusive (no result: SMN2 splice up)
CCOC(=O)[C@@H]1[C@H]2COc3cc(OC)ccc3[C@H]2N2C(=O)N(c3ccc(C(F)(F)F)cc3)C(=O)[C@]12C	ELG1 repair inh 23µM (no result: Rab9 prom act, FLuc counter, NPC1 prom act, SMN2 splice up)
Cc1no[n+]([O-])c1COc1ccc(/C=C(\C#N)C(N)=O)cc1	none
COC(=O)N/N=C/c1cc(OC)c(O)c([N+](=O)[O-])c1	none
Cc1ccc(NC(=O)COc2ccccc2C(=O)Nc2ccccc2)cc1Cl	ELG1 repair inh 16µM, FLuc counter inconclusive
CN(C)C(=O)/C(=C\c1ccc(-c2cccc([N+](=O)[O-])c2)o1)NC(=O)c1ccccc1	ELG1 repair inh 21µM
COc1ccc(-c2nc3ccc(NS(C)(=O)=O)cc3o2)cc1	FLuc counter 2.69µM (no result: ELG1 repair inh, Rab9 prom act, NPC1 prom act, SMN2 splice up, ELG1 genotox)
COc1ccc(C(=O)C(CN2CCCC2)c2ccccc2)cc1 (stereo unspecified)	ELG1 repair inh 16µM
CC(=O)c1sc(NC(=O)C=C(C)C)nc1C	ELG1 repair inh inconclusive, FLuc counter inconclusive, SMN2 splice up 20µM, ELG1 genotox 18µM
CC(C)COc1ccc(C(=O)Nc2sc3c(c2C(=O)O)CC(C)(C)OC3)cc1	FLuc counter 21µM (no result: SMN2 splice up)
